# Source: PubChem BioAssay (NCATS)
# Results filed as inconclusive are left out. Activity calls are given as the source filed them. The call rests on the fitted dose curve; in most records, active means well fitted curve in the direction sought with a large enough effect; inconclusive means small, poorly fitted or top-dose-only effect, or another doubt; inactive means no such curve, though single readings can be large or run the other way.
# Target: Metallo-beta-lactamase type 2 (Klebsiella pneumoniae) (UniProt C7C422)
# Test: qHTS to identify inhibitors of the New Delhi Metallo-beta-lactamase (NDM): assay validation screen against the NCATS LOPAC Collection (AID 1794843);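 further: nitrocefin turnover by NDM-1 measured as 485 nm absorbance at plateau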
# Settings: NDM-1 enzyme, nitrocefin hydrolysis, absorbance 485 nm; series mostly up to 38.4 µM; activity change, negative = inhibition: at the top concentration
# Procedure, shortened: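 NDM-1 at 2 nM final in 50 mM HEPES pH 7.0, 1 uM ZnSO4, 0.01% Tween20, preincubated with LOPAC compounds pinned in DMSO; 50 uM nitrocefin (stock) added. Hydrolysis read as absorbance at 485 nm in the plateau phase.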
# On the % scale 0 is the no-effect control and ±100 the full control effect.
# Chain of Metallo-beta-lactamase type 2 (Klebsiella pneumoniae) (C7C422 whole entry, looked up): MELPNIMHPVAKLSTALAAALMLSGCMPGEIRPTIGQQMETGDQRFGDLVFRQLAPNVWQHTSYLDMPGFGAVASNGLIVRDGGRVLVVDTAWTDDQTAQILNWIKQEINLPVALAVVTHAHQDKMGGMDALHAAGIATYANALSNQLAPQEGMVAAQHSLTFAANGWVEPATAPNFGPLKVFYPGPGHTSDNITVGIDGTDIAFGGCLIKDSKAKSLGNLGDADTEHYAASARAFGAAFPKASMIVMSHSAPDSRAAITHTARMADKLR
Structure (SMILES),"activity change, negative = inhibition",Potency
COc1ccc2c(c1)CCC1C2CC[C@@]2(C)C1CC[C@@H]2NCCCCCCN1C(=O)CCC1=O (stereo not given in full),-6.01% (inactive),–
Clc1ccc(N2CCN(Cc3cc4ccccn4n3)CC2)cc1,0.495% (inactive),–
Brc1cc2c(cc1[C@H]1Nc3ccccc3[C@H]3C=CC[C@H]31)OCO2,11.7% (inactive),–
O=C(CCc1ccncc1)NNC(=O)N1Cc2ccccc2Oc2ccc(Cl)cc21,1.02% (inactive),–
CNCC[C@H](Oc1ccc(C(F)(F)F)cc1)c1ccccc1,-1.29% (inactive),–
CN1C2CCC1CC(OC(=O)C(O)c1ccccc1)C2 (stereo not given),-1.47% (inactive),–
Nc1nc(Cl)nc2c1ncn2[C@@H]1O[C@H](COP(=O)(O)OP(=O)(O)OP(=O)(O)O)[C@@H](O)[C@H]1O,-19.9% (inactive),–
CN(CCCOc1ccc(Cc2ccccc2)cc1)CCC(=O)O,-1.73% (inactive),–
O=C1NC(=O)c2c1c(-c1ccccc1)cc1[nH]c3ccc(O)cc3c21,4.56% (inactive),–
O=C1NC(O)=NC1(c1ccccc1)c1ccccc1,1.38% (inactive),–
Cc1ccc(O)c(N=Nc2ccccc2)n1,6.99% (inactive),–
S=C(S)OC1CC2CC1C1CCCC21 (stereo not given),-0.91% (inactive),–
COc1ccc(/C=C/C(=O)Nc2ccccc2C(=O)O)cc1OC,-3.37% (inactive),–
NCCCCCCCCCCN,1.77% (inactive),–
O=C(Nc1ccncc1)c1cc([N+](=O)[O-])ccc1Cl,4.11% (inactive),–
CN[C@H](CC(C)C)C(=O)N[C@H]1C(=O)N[C@@H](CC(N)=O)C(=O)N[C@H]2C(=O)N[C@H]3C(=O)N[C@H](C(=O)N[C@H](C(=O)O)c4cc(O)cc(O)c4-c4cc3ccc4O)[C@H](O)c3ccc(c(Cl)c3)Oc3cc2cc(c3O[C@@H]2O[C@H](CO)[C@@H](O)[C@H](O)[C@H]2O[C@H]2C[C@](C)(N)[C@H](O)[C@H](C)O2)Oc2ccc(cc2Cl)[C@H]1O,1.1% (inactive),–
CS(=O)(=O)c1ccc(-n2nc(C(F)(F)F)cc2-c2ccc(F)cc2)cc1,-7.68% (inactive),–
O=C(c1ccc(Cl)cc1)N1CCN(c2ccc([N+](=O)[O-])c3ncccc23)CC1,-0.204% (inactive),–

Structure (SMILES),"activity change, negative = inhibition",Potency
CC1(C)CCC=[N+]1[O-],-8.51% (inactive),–
Nc1nc2c(ncn2[C@@H]2O[C@H](CO)[C@@H](O)[C@@H]2O)c(=O)[nH]1,-0.352% (inactive),–
N#C/C(=C\c1ccc(O)c(O)c1)C(=O)c1ccc(O)c(O)c1,3.12% (inactive),–
Cc1cc(NC(=O)Nc2ccc3c(ccn3C)c2)sn1,0.886% (inactive),–
Fc1cccc(/C=N/N=C/c2cccc(F)c2)c1,7.32% (inactive),–
OC[C@H]1O[C@@H](n2cnc3c(NC4CCCC4)ncnc32)[C@H](O)[C@@H]1O,2.41% (inactive),–
CNC(=O)[C@H]1O[C@@H](n2cnc3c(NCc4cccc(I)c4)ncnc32)[C@H](O)[C@@H]1O,-0.841% (inactive),–
Brc1c(Br)c(Br)c2n[nH]nc2c1Br,-4.77% (inactive),–
NS(=O)(=O)c1ccc(-n2nc(C(F)(F)F)cc2-c2ccc(Cl)cc2)cc1,-7.67% (inactive),–
CN1CCc2cc(NC(=O)Nc3cccnc3)ccc21,-18.2% (inactive),–
O=C(CCSCc1ccco1)NNC(=O)N1Cc2ccccc2Oc2ccc(Cl)cc21,-3.91% (inactive),–
C[N+]1(C)C2CC(OC(=O)[C@H](CO)c3ccccc3)CC1C1OC12 (stereo not given in full),–,inactive
C[C@@H](CN1CCC(Cc2ccccc2)CC1)[C@@H](O)c1ccc(O)cc1,1.53% (inactive),–
CN(C)C(N)=NCCC[C@H](N)C(=O)O,-19% (inactive),–
NCCCCC(=O)O,3.83% (inactive),–
CC[C@@H](C)[C@H]1O[C@]2(CC[C@H]1C)C[C@@H]1C[C@@H](CC=C(C)[C@@H](O[C@H]3C[C@H](OC)[C@@H](O[C@H]4C[C@H](OC)[C@@H](O)[C@H](C)O4)[C@H](C)O3)[C@@H](C)C=CC=C3CO[C@@H]4[C@H](O)C(C)=C[C@@H](C(=O)O1)[C@]34O)O2,-0.368% (inactive),–
CCCC(CCC)C(=O)OC1CC2CCC(C1)[N+]2(C)C (stereo not given),2.53% (inactive),–
